Results reported in PubChem BioAssay (NCI).
The panel holds about 79,000 compounds, 15% with a hit somewhere; the sample as a whole holds those more often. Activity calls are given as the source filed them. No stated cut-off is given here; in the data, active means growth inhibition above about 70%; inactive means the rest.

Experiments:
[1] = NCI Yeast Anticancer Drug Screen. Data for the rad52 strain (AID 147);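 further: 0% = growth of vehicle-treated control cultures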; conditions: S. cerevisiae rad52 mutant growth inhibition, active compounds read high
In short: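 Genetically altered yeast (DNA damage repair defect) treated with compound; inhibition calculated relative to vehicle.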

[2] = NCI Yeast Anticancer Drug Screen. Data for the wt1 strain (AID 149);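 further: 0% = growth of vehicle-treated wt1 cultures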; conditions: S. cerevisiae wt1 strain (SPY 50644) growth inhibition, active compounds read high
In short: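 Readout: yeast growth inhibition, normalised to vehicle controls, in the wt1 strain exposed to test compounds.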

[3] = NCI Yeast Anticancer Drug Screen. Data for the rad50EPP+ strain (AID 151);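 further: 0% = growth of vehicle-treated control cultures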; conditions: S. cerevisiae rad50 mutant strain, active compounds read high
In short: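 Strain rad50EPP+; compound exposure; % growth inhibition vs vehicle.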

[4] = NCI Yeast Anticancer Drug Screen. Data for the mgt1 strain (AID 153); conditions: S. cerevisiae mgt1 mutant growth inhibition, active compounds read high
In short: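 Read-out: yeast growth inhibition vs vehicle control. Strain mgt1, drawn from a panel altered in DNA damage repair or cell cycle control.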

[5] = NCI Yeast Anticancer Drug Screen. Data for the rad50 strain (AID 155);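 further: 0% = growth of vehicle-only cultures of the same strain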; conditions: S. cerevisiae rad50 strain growth inhibition, active compounds read high
In short: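 Compounds were tested on a yeast strain with an engineered DNA damage repair alteration; the reported value is growth inhibition normalised to vehicle treatment.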

[6] = NCI Yeast Anticancer Drug Screen. Data for the mec2-1 strain (AID 157); conditions: S. cerevisiae mec2-1 strain, active compounds read high
In short: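 Cells of the genetically defined mec2-1 yeast strain are incubated with test compound. Inhibition of growth is calculated against vehicle-treated controls.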

[7] = NCI Yeast Anticancer Drug Screen. Data for the rad14 strain (AID 159);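 further: 0% = growth of vehicle-treated control cultures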; conditions: S. cerevisiae rad14 strain growth inhibition, active compounds read high
In short: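 Compound-treated yeast with a defined DNA-repair lesion; growth inhibition normalised to vehicle-treated cultures.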

[8] = NCI Yeast Anticancer Drug Screen. Data for the sgs1 mgt1 strain (AID 161);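 further: 0% = growth of cultures given vehicle only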; conditions: S. cerevisiae sgs1 mgt1 strain, active compounds read high
In short: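 Test agents were incubated with a DNA-repair-mutant yeast strain. Growth was then read and compared against vehicle-treated controls.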

[9] = NCI Yeast Anticancer Drug Screen. Data for the CLN2oe strain (AID 163);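 further: 0% = growth of vehicle-only control cultures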; conditions: S. cerevisiae CLN2oe strain, active compounds read high
In short: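 Strain altered in cell-cycle control, incubated with compound; growth compared to solvent-treated controls.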

[10] = NCI Yeast Anticancer Drug Screen. Data for the cln2 rad14 strain (AID 165);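 further: 0% = growth equal to vehicle treated cultures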; conditions: S. cerevisiae cln2 rad14 strain, active compounds read high
In short: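 The screen exposed genetically defined yeast (cln2 rad14) to test compounds and scored growth inhibition relative to vehicle-treated controls.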

[11] = NCI Yeast Anticancer Drug Screen. Data for the bub3 strain (AID 167); conditions: S. cerevisiae bub3 mutant strain, active compounds read high
In short: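 Growth of a checkpoint-deficient yeast mutant is measured after compound exposure. Values represent inhibition relative to vehicle.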

[12] = NCI Yeast Anticancer Drug Screen. Data for the wt2 strain (AID 169);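 further: 0% = growth of vehicle-treated yeast cultures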; conditions: S. cerevisiae wt2 strain growth inhibition, active compounds read high
In short: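 Steps: yeast strain treated with compound; growth recorded; inhibition calculated relative to cultures given vehicle alone.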

[13] = NCI Yeast Anticancer Drug Screen. Data for the mlh1 strain (AID 171);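 further: 0% = growth of vehicle-treated control cultures of the same strain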; conditions: S. cerevisiae mlh1 strain growth inhibition, active compounds read high
In short: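 Yeast screen: mutant strain plus compound, growth scored against vehicle control wells.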

[14] = NCI Yeast Anticancer Drug Screen. Data for the sgs1 strain (AID 173);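 further: 0% = growth of vehicle-only control cultures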; conditions: S. cerevisiae sgs1 mutant, active compounds read high
In short: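 Inhibition of yeast growth served as the measure. The mutant strain was treated with each compound, and growth was normalised to cultures receiving vehicle alone.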

[15] = NCI Yeast Anticancer Drug Screen. Data for the mlh1 rad18 strain (AID 175); conditions: S. cerevisiae mlh1 rad18 strain growth inhibition, active compounds read high
In short: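 Compound-treated yeast growth, normalised to vehicle controls. Strain bears defined DNA repair mutations.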

[16] = NCI Yeast Anticancer Drug Screen. Data for the rad18 strain (AID 177); conditions: S. cerevisiae rad18 mutant growth inhibition, active compounds read high
In short: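 Inhibition values reflect reduced yeast growth compared with vehicle-treated controls, using a strain engineered with a DNA damage repair defect.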

[17] = at 5.0 µM (retest, dose inferred, filed as 0.5)
[18] = at 50.0 µM (retest, dose inferred, filed as 5.0)

Measured: growth inhibition

CN(C)c1ccc2c(SCC(=O)OCC(=O)[C@@]3(O)CC[C@H]4[C@@H]5CCC6=CC(=O)C=C[C@]6(C)[C@H]5C(=O)C[C@@]43C)c3ccc(N(C)C)cc3nc2c1
active: [1]; at 33.0 µM 90% | [1]; at 100.0 µM 92% | [2]; at 33.0 µM 91% | [2]; at 100.0 µM 91% | [3]; at 100.0 µM 83% | [4]; at 33.0 µM 89% | [4]; at 100.0 µM 88% | [5]; at 11.0 µM 71% | [5]; at 33.0 µM 90% | [5]; [18] 89% | [5]; at 100.0 µM 89% | [6]; at 33.0 µM 90% | [6]; [18] 86% | [6]; at 50.0 µM 72.9% | [6]; at 100.0 µM 90% | [7]; at 33.0 µM 90% | [7]; at 100.0 µM 88% | [8]; [18] 92% | [8]; at 50.0 µM 78.7% | [9]; at 33.0 µM 89% | [9]; at 100.0 µM 89% | [10]; [18] 78% | [10]; at 50.0 µM 80.7% | [11]; at 33.0 µM 87% | [11]; [18] 95% | [11]; at 50.0 µM 72.3% | [11]; at 100.0 µM 89% | [12]; at 100.0 µM 83% | [13]; at 33.0 µM 86% | [13]; at 100.0 µM 87% | [14]; at 11.0 µM 71% | [14]; at 33.0 µM 91% | [14]; at 100.0 µM 90% | [15]; [18] 86% | [15]; at 50.0 µM 84.5% | [16]; at 11.0 µM 74% | [16]; at 33.0 µM 90% | [16]; at 100.0 µM 87%
inactive: [1]; at 1.2 µM -7% | [1]; at 3.7 µM -8% | [1]; at 11.0 µM 46% | [2]; at 1.2 µM 16% | [2]; at 3.7 µM -16% | [2]; at 11.0 µM 64% | [3]; at 1.2 µM 1% | [3]; at 3.7 µM 6% | [3]; at 11.0 µM 6% | [3]; at 33.0 µM 63% | [4]; at 1.2 µM -27% | [4]; at 3.7 µM -37% | [4]; at 11.0 µM 69% | [5]; at 1.2 µM -31% | [5]; at 3.7 µM -13% | [5]; [17] 7% | [5]; at 50.0 µM 60.2% | [6]; at 1.2 µM -10% | [6]; at 3.7 µM -5% | [6]; [17] 13% | [6]; at 11.0 µM 55% | [7]; at 1.2 µM -12% | [7]; at 3.7 µM -22% | [7]; at 11.0 µM 66% | [8]; [17] 12% | [9]; at 1.2 µM 9% | [9]; at 3.7 µM 16% | [9]; at 11.0 µM 53% | [10]; [17] 0% | [11]; at 1.2 µM -13% | [11]; at 3.7 µM -4% | [11]; [17] 22% | [11]; at 11.0 µM 55% | [12]; at 1.2 µM -89% | [12]; at 3.7 µM -74% | [12]; at 11.0 µM -15% | [12]; at 33.0 µM 67% | [13]; at 1.2 µM -15% | [13]; at 3.7 µM -30% | [13]; at 11.0 µM 46% | [14]; at 1.2 µM 2% | [14]; at 3.7 µM -18% | [15]; [17] 50% | [16]; at 1.2 µM -9% | [16]; at 3.7 µM 6%
